# Data as given in paper PMC7862700, “An all-to-all approach to the identification of sequence-specific readers for epigenetic DNA modifications on cytosine”.
# Tests used:
# Assay in all cases: DAPPL (digital affinity profiling via proximity ligation, sequencing); 10 mM Tris-HCl pH 7.5, 50 mM NaCl, 1 mM DTT, 4% glycerol, room temperature, 30 min; GST-TFs on glutathione beads, 16-mer random dsDNA library, 0.1% formaldehyde crosslink after washing; high values mean tight binding
# FEV = molecular target: T1, FEV (Homo sapiens, UniProt Q99581 1-238); conditions: protein: recombinant; tags: N-terminal GST; dsDNA, one strand shown
# T1 sequence: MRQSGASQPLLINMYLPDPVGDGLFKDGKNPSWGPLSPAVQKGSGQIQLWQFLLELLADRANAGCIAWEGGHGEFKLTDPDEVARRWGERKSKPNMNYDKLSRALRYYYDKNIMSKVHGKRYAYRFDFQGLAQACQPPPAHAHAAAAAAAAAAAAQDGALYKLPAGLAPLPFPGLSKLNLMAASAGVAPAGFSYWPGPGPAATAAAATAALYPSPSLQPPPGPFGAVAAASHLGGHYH
# Outline: (§1)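 Each value of binding signal is a hexamer's read frequency for a factor divided by the same hexamer's frequency in the tag-only sample. Barcoded, bead-captured GST fusions of human transcription factors made in yeast were pooled with that sample and incubated with 200 nmole of a random double-stranded 16-mer DNA library in Tris/NaCl/DTT/glycerol buffer at room temperature for 30 min. Washing, 0.1% formaldehyde crosslinking, proximity ligation, PCR and Illumina NextSeq500 sequencing followed.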
# ETV5 = ETV5 (Homo sapiens, UniProt P41161 1-510); conditions: protein: recombinant; tags: N-terminal GST; dsDNA, one strand shown
# Sequence of ETV5 (P41161 whole entry): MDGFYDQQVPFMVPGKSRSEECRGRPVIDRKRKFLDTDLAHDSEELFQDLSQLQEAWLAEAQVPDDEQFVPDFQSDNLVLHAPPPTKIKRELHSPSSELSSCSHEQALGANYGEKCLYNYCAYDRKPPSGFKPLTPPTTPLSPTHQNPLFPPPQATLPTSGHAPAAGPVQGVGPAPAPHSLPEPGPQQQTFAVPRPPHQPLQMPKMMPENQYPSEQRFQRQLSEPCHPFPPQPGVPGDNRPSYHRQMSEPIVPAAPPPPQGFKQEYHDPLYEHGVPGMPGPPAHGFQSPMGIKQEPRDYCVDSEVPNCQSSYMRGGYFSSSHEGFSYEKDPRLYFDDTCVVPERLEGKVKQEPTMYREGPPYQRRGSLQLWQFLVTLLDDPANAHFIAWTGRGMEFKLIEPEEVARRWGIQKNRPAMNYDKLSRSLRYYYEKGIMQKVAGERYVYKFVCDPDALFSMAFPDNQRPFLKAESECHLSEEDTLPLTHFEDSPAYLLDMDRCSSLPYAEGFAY
# Outline: as §1
# HSF1 = HSF1 (Homo sapiens, UniProt Q00613 1-529); conditions: protein: recombinant; tags: N-terminal GST; chain copies: 3; dsDNA, one strand shown
# Sequence of HSF1 (Q00613 whole entry): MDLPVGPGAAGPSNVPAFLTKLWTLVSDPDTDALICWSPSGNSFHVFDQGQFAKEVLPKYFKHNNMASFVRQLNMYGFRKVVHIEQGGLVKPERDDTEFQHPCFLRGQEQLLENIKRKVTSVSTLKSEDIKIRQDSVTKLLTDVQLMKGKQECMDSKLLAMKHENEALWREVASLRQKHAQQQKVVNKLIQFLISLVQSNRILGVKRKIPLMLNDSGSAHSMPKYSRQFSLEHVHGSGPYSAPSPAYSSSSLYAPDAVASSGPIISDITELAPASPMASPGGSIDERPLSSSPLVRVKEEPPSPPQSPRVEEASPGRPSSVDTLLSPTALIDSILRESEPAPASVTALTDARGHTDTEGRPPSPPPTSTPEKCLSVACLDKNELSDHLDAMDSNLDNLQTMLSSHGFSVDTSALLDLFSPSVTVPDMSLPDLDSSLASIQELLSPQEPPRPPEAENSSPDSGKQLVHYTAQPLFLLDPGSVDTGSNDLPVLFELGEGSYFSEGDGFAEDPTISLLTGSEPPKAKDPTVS
# Outline: as §1
# SPIC = molecular target: T2, SPIC (Homo sapiens, UniProt Q8N5J4 1-248); conditions: protein: recombinant; tags: N-terminal GST; dsDNA, one strand shown
# T2 sequence: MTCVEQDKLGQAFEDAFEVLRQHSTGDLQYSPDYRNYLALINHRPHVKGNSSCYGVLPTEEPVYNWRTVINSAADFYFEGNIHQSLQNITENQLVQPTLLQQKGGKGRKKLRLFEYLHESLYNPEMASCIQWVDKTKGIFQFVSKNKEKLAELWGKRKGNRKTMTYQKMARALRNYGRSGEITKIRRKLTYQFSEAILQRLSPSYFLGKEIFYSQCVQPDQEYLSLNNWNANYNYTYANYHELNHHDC
# Outline: as §1
# ELF4 = ELF4 (Homo sapiens, UniProt Q99607 1-663); conditions: protein: recombinant; tags: N-terminal GST; dsDNA, one strand shown
# Sequence of ELF4 (Q99607 whole entry): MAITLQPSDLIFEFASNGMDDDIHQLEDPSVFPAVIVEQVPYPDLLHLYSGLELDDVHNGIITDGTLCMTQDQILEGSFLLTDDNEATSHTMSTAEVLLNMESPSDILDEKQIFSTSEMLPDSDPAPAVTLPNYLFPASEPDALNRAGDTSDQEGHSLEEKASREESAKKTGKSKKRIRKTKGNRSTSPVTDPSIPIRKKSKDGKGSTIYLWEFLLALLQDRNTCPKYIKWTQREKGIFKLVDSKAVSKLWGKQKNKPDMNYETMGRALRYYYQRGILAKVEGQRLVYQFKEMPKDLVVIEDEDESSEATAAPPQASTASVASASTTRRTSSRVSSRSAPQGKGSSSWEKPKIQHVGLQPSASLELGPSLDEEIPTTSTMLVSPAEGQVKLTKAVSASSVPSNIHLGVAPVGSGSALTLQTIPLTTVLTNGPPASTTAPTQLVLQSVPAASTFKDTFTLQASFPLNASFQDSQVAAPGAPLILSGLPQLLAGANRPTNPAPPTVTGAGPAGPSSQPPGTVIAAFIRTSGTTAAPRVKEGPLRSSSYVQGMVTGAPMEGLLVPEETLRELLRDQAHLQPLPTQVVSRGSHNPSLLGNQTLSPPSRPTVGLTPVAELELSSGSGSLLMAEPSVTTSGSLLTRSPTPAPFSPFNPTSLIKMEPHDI
# Outline: as §1
# ELK4 = molecular target: T3, ELK4 (Homo sapiens, UniProt P28324-2 1-405); conditions: protein: recombinant; tags: N-terminal GST; dsDNA, one strand shown
# T3 sequence: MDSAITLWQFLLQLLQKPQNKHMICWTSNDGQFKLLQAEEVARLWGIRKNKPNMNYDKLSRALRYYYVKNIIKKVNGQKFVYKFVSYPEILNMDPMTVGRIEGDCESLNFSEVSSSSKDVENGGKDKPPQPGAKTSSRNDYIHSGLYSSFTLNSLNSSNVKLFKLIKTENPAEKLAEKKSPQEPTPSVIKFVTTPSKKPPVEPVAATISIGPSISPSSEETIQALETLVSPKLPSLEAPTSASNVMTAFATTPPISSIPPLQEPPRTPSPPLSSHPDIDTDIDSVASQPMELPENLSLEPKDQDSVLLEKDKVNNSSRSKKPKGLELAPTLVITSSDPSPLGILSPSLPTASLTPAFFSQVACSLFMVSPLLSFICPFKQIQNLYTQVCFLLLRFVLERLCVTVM
# Outline: as §1
# ETV2 = molecular target: T4, ETV2 (Homo sapiens, UniProt O00321 1-342); conditions: protein: recombinant; tags: N-terminal GST; dsDNA, one strand shown
# T4 sequence: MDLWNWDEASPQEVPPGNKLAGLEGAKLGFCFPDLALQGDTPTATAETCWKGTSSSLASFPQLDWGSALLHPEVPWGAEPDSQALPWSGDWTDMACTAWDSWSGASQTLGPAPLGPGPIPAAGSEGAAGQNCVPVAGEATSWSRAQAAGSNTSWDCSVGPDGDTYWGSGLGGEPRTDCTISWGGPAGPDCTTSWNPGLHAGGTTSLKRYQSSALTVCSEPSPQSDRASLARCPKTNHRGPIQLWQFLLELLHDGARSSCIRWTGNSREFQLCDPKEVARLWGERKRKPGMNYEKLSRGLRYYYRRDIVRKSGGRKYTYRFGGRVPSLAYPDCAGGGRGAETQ
# Outline: as §1
# ELF3 = molecular target: T5, ELF3 (Homo sapiens, UniProt P78545 1-371); conditions: protein: recombinant; tags: N-terminal GST; dsDNA, one strand shown
# T5 sequence: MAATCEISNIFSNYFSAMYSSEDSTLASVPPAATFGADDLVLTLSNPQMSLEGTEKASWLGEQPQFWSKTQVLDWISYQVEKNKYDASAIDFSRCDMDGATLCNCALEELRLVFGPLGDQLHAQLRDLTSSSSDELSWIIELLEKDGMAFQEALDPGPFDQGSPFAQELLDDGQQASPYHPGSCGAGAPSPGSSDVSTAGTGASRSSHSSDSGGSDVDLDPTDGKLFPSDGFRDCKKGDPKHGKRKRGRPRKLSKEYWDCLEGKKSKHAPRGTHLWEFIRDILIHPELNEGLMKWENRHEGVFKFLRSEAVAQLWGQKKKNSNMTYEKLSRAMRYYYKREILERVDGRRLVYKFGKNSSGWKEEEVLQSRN
# Outline: as §1
# CRX = CRX (Homo sapiens, UniProt O43186 1-299); conditions: protein: recombinant; tags: N-terminal GST; dsDNA, one strand shown
# Sequence of CRX (O43186 whole entry): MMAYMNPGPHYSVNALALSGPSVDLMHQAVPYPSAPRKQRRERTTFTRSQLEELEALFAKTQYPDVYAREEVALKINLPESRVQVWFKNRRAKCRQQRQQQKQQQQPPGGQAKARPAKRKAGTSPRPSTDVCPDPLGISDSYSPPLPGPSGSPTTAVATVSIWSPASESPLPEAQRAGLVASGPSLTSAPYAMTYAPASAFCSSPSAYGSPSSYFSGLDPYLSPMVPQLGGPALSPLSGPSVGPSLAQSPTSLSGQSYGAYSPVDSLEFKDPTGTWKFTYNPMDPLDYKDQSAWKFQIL
# Outline: as §1
# ETV1 = ETV1 (Homo sapiens, UniProt P50549 1-477); conditions: protein: recombinant; tags: N-terminal GST; dsDNA, one strand shown
# Sequence of ETV1 (P50549 whole entry): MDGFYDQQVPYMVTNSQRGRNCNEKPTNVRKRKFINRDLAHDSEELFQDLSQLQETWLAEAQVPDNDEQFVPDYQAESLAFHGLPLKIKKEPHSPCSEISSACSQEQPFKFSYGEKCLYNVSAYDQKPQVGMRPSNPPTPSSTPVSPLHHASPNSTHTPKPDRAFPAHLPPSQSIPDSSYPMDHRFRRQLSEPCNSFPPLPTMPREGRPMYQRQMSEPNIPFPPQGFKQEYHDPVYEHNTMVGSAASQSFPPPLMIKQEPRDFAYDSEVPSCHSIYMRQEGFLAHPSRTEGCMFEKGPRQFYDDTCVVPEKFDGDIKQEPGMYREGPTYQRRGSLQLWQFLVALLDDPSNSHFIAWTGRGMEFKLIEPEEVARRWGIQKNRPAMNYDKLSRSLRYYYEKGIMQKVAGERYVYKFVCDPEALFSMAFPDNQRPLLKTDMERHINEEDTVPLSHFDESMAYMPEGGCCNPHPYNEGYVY
# Outline: as §1
# ERF = molecular target: T6, ERF (Homo sapiens, UniProt P50548 1-548); conditions: protein: recombinant; tags: N-terminal GST; dsDNA, one strand shown
# T6 sequence: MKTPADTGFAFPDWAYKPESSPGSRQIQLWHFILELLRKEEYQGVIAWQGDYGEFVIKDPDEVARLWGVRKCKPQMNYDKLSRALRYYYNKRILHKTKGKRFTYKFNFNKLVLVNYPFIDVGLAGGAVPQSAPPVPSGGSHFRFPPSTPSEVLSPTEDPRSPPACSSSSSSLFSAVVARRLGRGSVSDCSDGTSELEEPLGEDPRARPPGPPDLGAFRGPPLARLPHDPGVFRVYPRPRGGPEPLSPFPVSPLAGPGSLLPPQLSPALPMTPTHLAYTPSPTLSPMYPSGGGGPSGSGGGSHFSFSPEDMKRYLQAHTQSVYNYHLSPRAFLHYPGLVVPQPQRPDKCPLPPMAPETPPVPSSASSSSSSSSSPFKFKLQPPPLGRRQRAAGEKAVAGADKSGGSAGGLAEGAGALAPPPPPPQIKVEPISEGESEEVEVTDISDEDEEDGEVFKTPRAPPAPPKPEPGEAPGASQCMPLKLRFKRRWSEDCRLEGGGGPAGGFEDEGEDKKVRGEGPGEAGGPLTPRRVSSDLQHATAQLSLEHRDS
# Outline: as §1
# ETV3L = molecular target: T7, ETV3L (Homo sapiens, UniProt Q6ZN32 1-361); conditions: protein: recombinant; tags: N-terminal GST; dsDNA, one strand shown
# T7 sequence: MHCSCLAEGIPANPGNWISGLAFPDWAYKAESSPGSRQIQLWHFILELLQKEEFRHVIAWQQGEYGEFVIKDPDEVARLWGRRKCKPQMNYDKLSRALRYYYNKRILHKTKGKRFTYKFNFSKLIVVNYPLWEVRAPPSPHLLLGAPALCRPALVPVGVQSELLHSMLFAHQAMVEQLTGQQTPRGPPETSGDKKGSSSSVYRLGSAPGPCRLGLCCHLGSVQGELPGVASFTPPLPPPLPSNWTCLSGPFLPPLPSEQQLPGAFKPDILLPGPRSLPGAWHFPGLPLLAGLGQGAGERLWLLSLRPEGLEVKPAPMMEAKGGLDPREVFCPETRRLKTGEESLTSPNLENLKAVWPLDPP
# Outline: as §1
# ETS2 = molecular target: T8, ETS2 (Homo sapiens, UniProt P15036 1-469); conditions: protein: recombinant; tags: N-terminal GST; dsDNA, one strand shown
# T8 sequence: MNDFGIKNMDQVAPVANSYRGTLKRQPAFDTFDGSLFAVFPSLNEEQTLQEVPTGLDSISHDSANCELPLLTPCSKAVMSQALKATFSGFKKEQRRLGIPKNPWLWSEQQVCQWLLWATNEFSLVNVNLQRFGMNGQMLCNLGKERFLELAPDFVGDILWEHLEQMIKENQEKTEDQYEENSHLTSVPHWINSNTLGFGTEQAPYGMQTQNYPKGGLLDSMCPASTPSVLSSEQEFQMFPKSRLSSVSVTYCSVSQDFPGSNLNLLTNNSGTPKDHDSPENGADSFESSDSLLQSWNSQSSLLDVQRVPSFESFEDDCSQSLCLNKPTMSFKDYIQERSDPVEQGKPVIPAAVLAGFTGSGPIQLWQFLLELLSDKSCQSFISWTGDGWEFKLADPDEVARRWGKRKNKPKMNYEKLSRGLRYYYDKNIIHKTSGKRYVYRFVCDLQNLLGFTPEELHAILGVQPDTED
# Outline: as §1
# SPDEF = molecular target: T9, SPDEF (Homo sapiens, UniProt O95238 1-335); conditions: protein: recombinant; tags: N-terminal GST; dsDNA, one strand shown
# T9 sequence: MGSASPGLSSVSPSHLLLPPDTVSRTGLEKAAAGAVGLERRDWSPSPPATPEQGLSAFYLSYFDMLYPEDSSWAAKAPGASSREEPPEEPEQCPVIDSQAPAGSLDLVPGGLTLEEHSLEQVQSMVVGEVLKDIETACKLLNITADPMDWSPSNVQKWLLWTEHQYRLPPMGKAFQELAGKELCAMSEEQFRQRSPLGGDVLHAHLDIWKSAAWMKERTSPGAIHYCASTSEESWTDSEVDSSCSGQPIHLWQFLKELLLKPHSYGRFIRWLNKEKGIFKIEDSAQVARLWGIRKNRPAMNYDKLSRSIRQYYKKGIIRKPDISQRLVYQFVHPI
# Outline: as §1
# ETV7 = molecular target: T10, ETV7 (Homo sapiens, UniProt Q9Y603 1-341); conditions: protein: recombinant; tags: N-terminal GST; dsDNA, one strand shown
# T10 sequence: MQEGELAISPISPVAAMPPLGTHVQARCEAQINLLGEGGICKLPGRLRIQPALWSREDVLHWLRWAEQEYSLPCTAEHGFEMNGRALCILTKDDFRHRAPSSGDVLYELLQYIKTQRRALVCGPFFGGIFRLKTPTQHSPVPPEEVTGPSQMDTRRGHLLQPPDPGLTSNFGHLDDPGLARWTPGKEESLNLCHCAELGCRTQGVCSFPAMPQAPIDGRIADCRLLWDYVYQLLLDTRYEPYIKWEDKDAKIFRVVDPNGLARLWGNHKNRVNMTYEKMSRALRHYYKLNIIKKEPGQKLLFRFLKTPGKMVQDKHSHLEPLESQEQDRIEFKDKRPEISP
# Outline: as §1
# ELF5 = molecular target: T11, ELF5 (Homo sapiens, UniProt Q9UKW6-2 1-255); conditions: protein: recombinant; tags: N-terminal GST; dsDNA, one strand shown
# T11 sequence: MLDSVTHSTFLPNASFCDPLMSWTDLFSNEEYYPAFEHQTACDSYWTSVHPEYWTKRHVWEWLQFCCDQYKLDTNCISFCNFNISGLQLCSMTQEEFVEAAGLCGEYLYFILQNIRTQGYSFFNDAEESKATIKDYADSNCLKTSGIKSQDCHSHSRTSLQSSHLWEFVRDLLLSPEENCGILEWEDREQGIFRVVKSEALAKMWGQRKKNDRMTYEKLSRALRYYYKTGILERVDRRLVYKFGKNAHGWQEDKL
# Outline: as §1
# ETV3 = molecular target: T12, ETV3 (Homo sapiens, UniProt P41162-2 1-143); conditions: protein: recombinant; tags: N-terminal GST; dsDNA, one strand shown
# T12 sequence: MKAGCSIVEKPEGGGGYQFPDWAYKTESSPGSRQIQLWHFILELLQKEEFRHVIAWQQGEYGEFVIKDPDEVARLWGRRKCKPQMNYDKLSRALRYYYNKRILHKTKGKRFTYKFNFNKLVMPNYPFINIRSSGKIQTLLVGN
# Outline: as §1
# ETV6 = ETV6 (Homo sapiens, UniProt P41212 1-452); conditions: protein: recombinant; tags: N-terminal GST; dsDNA, one strand shown
# Sequence of ETV6 (P41212 whole entry): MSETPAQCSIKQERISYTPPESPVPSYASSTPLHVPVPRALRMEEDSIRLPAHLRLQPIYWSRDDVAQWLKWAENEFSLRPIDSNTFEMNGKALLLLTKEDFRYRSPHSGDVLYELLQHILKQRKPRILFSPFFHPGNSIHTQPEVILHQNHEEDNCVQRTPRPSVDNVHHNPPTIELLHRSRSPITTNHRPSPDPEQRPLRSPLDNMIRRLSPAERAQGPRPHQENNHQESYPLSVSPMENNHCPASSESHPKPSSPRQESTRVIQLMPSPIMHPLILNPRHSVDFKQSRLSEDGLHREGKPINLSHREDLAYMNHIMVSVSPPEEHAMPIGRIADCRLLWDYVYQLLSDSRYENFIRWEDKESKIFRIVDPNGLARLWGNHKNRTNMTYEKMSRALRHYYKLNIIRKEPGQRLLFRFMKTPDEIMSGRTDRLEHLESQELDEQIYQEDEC
# Outline: as §1
sequence,measurement,setting,value
AAACAA,binding signal,FEV,"1.28 fold enrichment (6-mer frequency, TF over GST control)"
same,binding signal,ETV5,"1.28 fold enrichment (6-mer frequency, TF over GST control)"
same,binding signal,HSF1,"1.23 fold enrichment (6-mer frequency, TF over GST control)"
same,binding signal,SPIC,"1.33 fold enrichment (6-mer frequency, TF over GST control)"
same,binding signal,ELF4,"1.31 fold enrichment (6-mer frequency, TF over GST control)"
same,binding signal,ELK4,"1.28 fold enrichment (6-mer frequency, TF over GST control)"
same,binding signal,ETV2,"1.31 fold enrichment (6-mer frequency, TF over GST control)"
same,binding signal,ELF3,"1.49 fold enrichment (6-mer frequency, TF over GST control)"
same,binding signal,CRX,"1.06 fold enrichment (6-mer frequency, TF over GST control)"
same,binding signal,ETV1,"1.32 fold enrichment (6-mer frequency, TF over GST control)"
same,binding signal,ERF,"1.25 fold enrichment (6-mer frequency, TF over GST control)"
same,binding signal,ETV3L,"1.32 fold enrichment (6-mer frequency, TF over GST control)"
same,binding signal,ETS2,"1.32 fold enrichment (6-mer frequency, TF over GST control)"
same,binding signal,SPDEF,"1.27 fold enrichment (6-mer frequency, TF over GST control)"
same,binding signal,ETV7,"1.28 fold enrichment (6-mer frequency, TF over GST control)"
same,binding signal,ELF5,"1.28 fold enrichment (6-mer frequency, TF over GST control)"
same,binding signal,ETV3,"1.3 fold enrichment (6-mer frequency, TF over GST control)"
same,binding signal,ETV6,"1.31 fold enrichment (6-mer frequency, TF over GST control)"
